Laboratory results: ChEMBL document CHEMBL4513216, “Probing the Open Global Health Chemical Diversity Library for Multistage-Active Starting Points for Next-Generation Antimalarials” (ACS Infect Dis, 2020)
Out of some 68,000 compounds screened, about 2,700 (4%) showed an effect of 50% or more. Shown is part of a subset that was picked to be rich in strong results.

These compounds were tested on Plasmodium berghei (assay: Screen against P. berghei liver stage (PbLuc), transformed with Luciferase, at 2uM). Conditions: tested at 2 uM.
Assay type: functional, HepG2

SMILES | INHIBITION
CCOCc1ccc(CNC(=O)N2CCC(C(N)=O)C2)cc1 (configuration not stated) | 47.23%
c1ncn(CC2CN(CCCOc3ccc4c(c3)OCO4)CCO2)n1 (configuration not stated) | 53.98%
O=C(NCc1ncc(-c2ccccc2)o1)NC1CCC(O)CC1 (configuration not stated) | 13.58%
Cc1nc(C2CCCN2C(=O)c2cc3c(s2)CCC3)no1 (configuration not stated) | 16.89%
Cc1ccc2c(n1)N(C)CCN(Cc1ccco1)C2 | 29.89%
CCN1CCC2(COCc3c(C)nc(N4CCOCC4)nc32)C1 (configuration not stated) | -9.91%
O=S(=O)(CC1CCCO1)Nc1cc(Cl)ccc1-n1cccn1 (configuration not stated) | -69.64%
Cn1c(=O)c2c(n3ncnc13)NC(=O)CC2c1cccc(F)c1 (configuration not stated) | 5.31%
COC(=O)c1sc2cccc(F)c2c1CNC(=O)C1CCOC1 (configuration not stated) | 33.02%
COc1ccc2[nH]cc(C(=O)CNc3nc(C)cs3)c2c1 | 20.71%
Nc1cc2c(nn1)CCN(C(=O)c1cccc3c1OCO3)C2 | 4.55%
COc1ccc(F)cc1C(=O)N1CCCC(CNS(C)(=O)=O)C1 (configuration not stated) | -42.84%
Cc1ccc(S(=O)(=O)N2CCOCC2C(N)=O)c(F)c1 (configuration not stated) | 14.17%
O=C([C@H]1CCCN1)N1CC2(CCNCC2)c2cc(Cl)ccc21 | 0.57%
O=C(Nc1cccnc1)[C@@H]1C[C@H]2OCC[C@H]2N(Cc2nccs2)C1 | 1.06%
Cc1ccc(C2COCCN2C(=O)c2cccc(N(C)C)c2)o1 (configuration not stated) | 43.34%
CC(C)Nc1nc(-c2ccccc2)nc2c1CCN(C(=O)CC#N)CC2 | 27.22%
COCCCN1CCc2cncnc2C1 | -12.48%
Cc1ccccc1C(=O)Nc1cnn(CC(=O)NC2CCCC2)c1 | -24.24%
CCN1CCCN(C(=O)c2cnc(OC(C)C)c(Cl)c2)CC1 | -16.16%
CC(C)C(=O)NCc1cccc(N2CCCCC2=O)c1 | -8.7%
CSCc1ccc(C(=O)NCCCNc2ccc(C(F)(F)F)cn2)cc1 | 6.77%
CN(C)C(=O)Cc1ccc(-c2cccc3c2CCNC3)cc1 | 2.11%
CCCN1CCN(Cc2nccn2CC)C(C)C1 (configuration not stated) | 16.97%
CC(C)(C)c1nc(CN2CCCC(Cn3cncn3)C2)cs1 (configuration not stated) | 80.49%
CN(CCCSc1ccccc1)C(=O)Cn1ncc(N(C)C)cc1=O | 8.2%

SMILES | INHIBITION
Cc1ccc2nc(C(=O)N(C)[C@@H]3CC[C@@H](N4CCCC4)[C@@H]3O)cn2c1 | -18.64%
CCOc1cc(F)ccc1NC(=O)NCC(c1cnn(C)c1)N(C)C (configuration not stated) | -24.88%
Clc1ccc(C2(CNC3=NCCN3)CCCCC2)cc1 | 35.46%
CCc1csc(CNC2CCN(Cc3ccccc3)C2)n1 (configuration not stated) | 50.59%
O=C(NCc1ccccn1)[C@@]12CCO[C@@H]1CCN(c1ncccn1)C2 | -20.87%
O=C(c1ccno1)N1CCOC[C@H](Oc2ccc(C(F)(F)F)cc2)C1 | 28.05%
Cn1cc(C2COC3(CCN(C(=O)Cc4ccccc4)CC3)C2)cn1 (configuration not stated) | 2.27%
CCc1ncc2c(n1)CN(Cc1nnc(C(C)C)o1)CC2 | 46.76%
CCN(Cc1ccccc1)c1ncnc2c(C)nn(CC)c12 | -4.77%
CN1C(=O)CCC12CCN(S(=O)(=O)c1ccccc1)CC2 | 46.32%
CC(C)(C)C(CCO)NC(=O)Nc1ccncc1 (configuration not stated) | 6.84%
O=C(Nc1cccnc1)C1Cc2nc(-c3ccsc3)sc2N1CC1CC1 (configuration not stated) | 18.2%
Cc1cc(C(=O)N2CC[C@@H](O)[C@@H]2Cc2ccccc2)no1 | 19.42%
Cn1ncc2c1NC(=O)CC2c1ccc(O)cc1 (configuration not stated) | 16.01%
Cc1occc1CNC(=O)C1(C)CCCN(C(=O)c2ccccc2)C1 (configuration not stated) | 52.08%
O=C(c1ccoc1)N1CCO[C@]2(CCC[C@H]2COCc2cccnc2)C1 | 5.85%
CC(C)(C)c1nnc(CN2CCOC(Cn3cncn3)C2)o1 (configuration not stated) | 62.13%
COCc1nnc(C(=O)N(C)Cc2cnc3ccccn23)o1 | 80.13%
CCc1noc(C(C)N(C)CC(=O)Nc2cccc(C)c2C)n1 (configuration not stated) | 1.73%
CCN(CC)C(CNC(=O)c1ccc(-n2cncn2)cc1)c1ccsc1 (configuration not stated) | -12.13%
O=C(Nc1cccnc1)C1=Cc2ccccc2OC1 | 3.62%
Cc1ccc(C2(O)CCN(C(=O)CCn3ccc(=O)[nH]c3=O)CC2)nc1 | -3.56%
Cc1cn2c(n1)CCC(NC(=O)c1cc(Br)cn1C)C2 (configuration not stated) | -2.1%
O=C(NCCn1ccc(-c2ccncc2)n1)c1ccc2c(c1)OCO2 | 6.33%
O=C(NCCc1ccc(Cl)s1)N1CCS(=O)(=O)CC1 | -13.46%
O=C(c1c[nH]cn1)N1CCCn2c(CN3CCCCC3)nnc2C1 | 51.26%

SMILES | INHIBITION
CCc1noc(CS(=O)(=O)Cc2nc(Cc3ccccc3)no2)n1 | 34%
Cc1ncccc1CNc1ccc(OCCO)nc1 | 3.49%
COc1c(CNC2CCCc3ccccc32)c(C)nn1C (configuration not stated) | 11.28%
Cc1noc(C)c1CN(C)CC(c1cccs1)N1CCOCC1 (configuration not stated) | 43.7%
CCCS(=O)(=O)NC(=O)c1ccc(Br)o1 | 56.8%
CC(C)[C@@H]1CN(C(=O)NCc2ccco2)C[C@H]1NS(=O)(=O)N(C)C | 28.95%
Cc1noc(C(C)N2CCN(c3ncnc4sccc34)CC2)n1 (configuration not stated) | 52.89%
Cc1nc(C)c(S(=O)(=O)NC(=O)c2ccsc2)s1 | 68.08%
CCCC(NC(=O)c1cncc(C)c1)c1nnn[nH]1 (configuration not stated) | -10.41%
CCc1nc(N)nc(N2CCCC3(CCOCC3)C2)c1C | 39.57%
O=C(c1cccn1Cc1cccs1)N1CCSCC1 | 69.49%
CCSCc1cccc(NC(=O)N(C)Cc2ncnn2C)c1 | 72.05%
CCc1nc(CN(C)C2CCN(Cc3nc(C4CC4)no3)C2)no1 (configuration not stated) | -45.03%
CCOc1ncccc1NC(=O)N1CCCN(C(=O)OC)CC1 | 12.81%
O=C(C1CCCN(CCc2ccc3c(c2)CCO3)C1)N1CCCC1 (configuration not stated) | -0.62%
COC(=O)C(c1cc(F)ccc1F)N(C)C(=O)c1cnc(C)cn1 (configuration not stated) | 60.09%
c1ccc(CN2CCN(C3CCOC4(CCOCC4)C3)CC2)nc1 (configuration not stated) | -14.69%
CCO[C@@H]1CO[C@@]2(CCCN(S(=O)(=O)c3cccnc3)C2)C1 | 27.16%
CCS(=O)(=O)N1C[C@@H]2CN(Cc3cccs3)CCO[C@@H]2C1 | -20.67%
Cc1cc(C(=O)N(C)CC(F)(F)C(F)(F)F)ccc1-n1cncn1 | 49.78%
Fc1cccc(-c2nnn3c2COC(CNCc2nccs2)C3)c1 (configuration not stated) | -19.51%
O=C(NC1CCN(c2cc(-n3ccnc3)ncn2)CC1)c1ccncc1 | 29.19%
CC(C(=O)Nc1ccc(N2CCOCC2)nc1)n1cncn1 (configuration not stated) | 43.32%
CN1CCCN(C(=O)c2cccc(S(=O)(=O)NCC3(C)COC3)c2)CC1 | -35.07%
CSCC(C)(O)CNS(=O)(=O)c1cccc(Cl)c1 (configuration not stated) | 56.89%
CN(CCCOc1ccccc1Cl)C(=O)CN1CCCCCC1=O | 50.42%

SMILES | INHIBITION
OCC1CCCCN1CCn1ccnc1-c1ccc2c(c1)OCCO2 (configuration not stated) | 63.46%
CC(C)(C)c1noc(CCCC(=O)NCC2CCS(=O)(=O)C2)n1 (configuration not stated) | -12.82%
CCn1c(Cn2cncn2)nnc1C1CCN(C2CCOCC2)CC1 | 50.32%
FC(F)(F)Cn1ccnc1CN1CCCC1c1noc(C2CC2)n1 (configuration not stated) | -2.7%
CCOc1ccccc1OC1CCN(C(=O)c2cc[nH]n2)CC1 | 7.54%
CC(=O)N1C[C@H]2CC[C@@H](C1)N(S(=O)(=O)c1ccc(C#N)cc1Cl)C2 | -0.38%
COCCn1c2c(ccc1=O)CC(NC(=O)c1cscn1)CC2 (configuration not stated) | -25.4%
NCc1cccc(-c2cccnc2C(=O)NCCN2CCCC2)c1 | 1.07%
Cc1ccc(CN2CCOC3(COCCN(C(C)C)C3)C2)s1 (configuration not stated) | -9.22%
Cc1noc(C)c1CN1CCN(C(C)c2nc(C3CC3)no2)CC1 (configuration not stated) | 33.22%
CN(C)C(=O)[C@@H]1C[C@@H]2[C@@H](CCN2Cc2nccs2)O1 | 55.11%
CN(C)C(=O)CN1CC[C@H]2[C@H]1CCN2c1ncccn1 | 22.18%
CCC(C)[C@H](N)c1nnc(SCC(=O)Nc2ccc(Br)cc2)o1 (some centres not stated) | -7.19%
c1cc(CN2CCC3(CC2)COC(COCC2CC2)C3)ccn1 (configuration not stated) | 55.57%
COC(=O)c1cccc(C(=O)NCc2ccco2)n1 | -15.05%
Cc1cc(C)n(CC2CCCN2C(=O)c2cccc3c2OCO3)n1 (configuration not stated) | -72.55%
Cc1nc(C)c(CN2CCOC(Cc3ccccc3Cl)C2)nc1C (configuration not stated) | 63.37%
CCCN1CCC(c2nc3ccc(C)cn3n2)CC1 | 20.01%
CS(=O)(=O)N1CCC(c2nnc(Cn3ccnc3)n2C2CC2)CC1 | -13.72%
Clc1ccccc1-c1nnc(CNCCn2cccn2)o1 | 49.35%
CCN1CC(COc2ccccc2)Oc2ncccc2S1(=O)=O (configuration not stated) | 55.73%
Nc1nccc(NCc2cc3n(n2)CCCN(C(=O)C2CCC2)C3)n1 | 4.47%
Cc1ccc(CC(=O)N2CCCN(Cc3nccn3C)CC2)cn1 | 5.72%
CC(C)(CN1CCOCC1)CN1CCC(Cc2cccc(CO)c2)C1 (configuration not stated) | -7.7%
